# Laboratory results taken from the supplement of paper PMC11001985.
# Unmarked numbers belong to inactive results.
# Compound: C#CCNC(=O)CCSSCCC(=O)NCCc1ccc(C=O)c(C=O)c1
# Assay: lysine labeling ratio R10:1 (500 µM / 50 µM probe), SILAC-ABPP in living cells; higher = lower intrinsic lysine reactivity toward the probe, active = 2 or less
# Settings: HeLa; probe concentrations 500 vs 50 µM
# In short: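 Forward and reverse SILAC label swaps were used with living light and heavy HeLa cells in PBS at room temperature, which were given an alkyne-tagged, disulfide-linked lysine probe at 50 µM or 500 µM. R is the per-lysine filtered median high-probe/low-probe MS1 peptide ratio, with the median then taken across both swap directions. Values are limited to 20.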
# UniProt Q14204, sequence (Q14204 whole entry): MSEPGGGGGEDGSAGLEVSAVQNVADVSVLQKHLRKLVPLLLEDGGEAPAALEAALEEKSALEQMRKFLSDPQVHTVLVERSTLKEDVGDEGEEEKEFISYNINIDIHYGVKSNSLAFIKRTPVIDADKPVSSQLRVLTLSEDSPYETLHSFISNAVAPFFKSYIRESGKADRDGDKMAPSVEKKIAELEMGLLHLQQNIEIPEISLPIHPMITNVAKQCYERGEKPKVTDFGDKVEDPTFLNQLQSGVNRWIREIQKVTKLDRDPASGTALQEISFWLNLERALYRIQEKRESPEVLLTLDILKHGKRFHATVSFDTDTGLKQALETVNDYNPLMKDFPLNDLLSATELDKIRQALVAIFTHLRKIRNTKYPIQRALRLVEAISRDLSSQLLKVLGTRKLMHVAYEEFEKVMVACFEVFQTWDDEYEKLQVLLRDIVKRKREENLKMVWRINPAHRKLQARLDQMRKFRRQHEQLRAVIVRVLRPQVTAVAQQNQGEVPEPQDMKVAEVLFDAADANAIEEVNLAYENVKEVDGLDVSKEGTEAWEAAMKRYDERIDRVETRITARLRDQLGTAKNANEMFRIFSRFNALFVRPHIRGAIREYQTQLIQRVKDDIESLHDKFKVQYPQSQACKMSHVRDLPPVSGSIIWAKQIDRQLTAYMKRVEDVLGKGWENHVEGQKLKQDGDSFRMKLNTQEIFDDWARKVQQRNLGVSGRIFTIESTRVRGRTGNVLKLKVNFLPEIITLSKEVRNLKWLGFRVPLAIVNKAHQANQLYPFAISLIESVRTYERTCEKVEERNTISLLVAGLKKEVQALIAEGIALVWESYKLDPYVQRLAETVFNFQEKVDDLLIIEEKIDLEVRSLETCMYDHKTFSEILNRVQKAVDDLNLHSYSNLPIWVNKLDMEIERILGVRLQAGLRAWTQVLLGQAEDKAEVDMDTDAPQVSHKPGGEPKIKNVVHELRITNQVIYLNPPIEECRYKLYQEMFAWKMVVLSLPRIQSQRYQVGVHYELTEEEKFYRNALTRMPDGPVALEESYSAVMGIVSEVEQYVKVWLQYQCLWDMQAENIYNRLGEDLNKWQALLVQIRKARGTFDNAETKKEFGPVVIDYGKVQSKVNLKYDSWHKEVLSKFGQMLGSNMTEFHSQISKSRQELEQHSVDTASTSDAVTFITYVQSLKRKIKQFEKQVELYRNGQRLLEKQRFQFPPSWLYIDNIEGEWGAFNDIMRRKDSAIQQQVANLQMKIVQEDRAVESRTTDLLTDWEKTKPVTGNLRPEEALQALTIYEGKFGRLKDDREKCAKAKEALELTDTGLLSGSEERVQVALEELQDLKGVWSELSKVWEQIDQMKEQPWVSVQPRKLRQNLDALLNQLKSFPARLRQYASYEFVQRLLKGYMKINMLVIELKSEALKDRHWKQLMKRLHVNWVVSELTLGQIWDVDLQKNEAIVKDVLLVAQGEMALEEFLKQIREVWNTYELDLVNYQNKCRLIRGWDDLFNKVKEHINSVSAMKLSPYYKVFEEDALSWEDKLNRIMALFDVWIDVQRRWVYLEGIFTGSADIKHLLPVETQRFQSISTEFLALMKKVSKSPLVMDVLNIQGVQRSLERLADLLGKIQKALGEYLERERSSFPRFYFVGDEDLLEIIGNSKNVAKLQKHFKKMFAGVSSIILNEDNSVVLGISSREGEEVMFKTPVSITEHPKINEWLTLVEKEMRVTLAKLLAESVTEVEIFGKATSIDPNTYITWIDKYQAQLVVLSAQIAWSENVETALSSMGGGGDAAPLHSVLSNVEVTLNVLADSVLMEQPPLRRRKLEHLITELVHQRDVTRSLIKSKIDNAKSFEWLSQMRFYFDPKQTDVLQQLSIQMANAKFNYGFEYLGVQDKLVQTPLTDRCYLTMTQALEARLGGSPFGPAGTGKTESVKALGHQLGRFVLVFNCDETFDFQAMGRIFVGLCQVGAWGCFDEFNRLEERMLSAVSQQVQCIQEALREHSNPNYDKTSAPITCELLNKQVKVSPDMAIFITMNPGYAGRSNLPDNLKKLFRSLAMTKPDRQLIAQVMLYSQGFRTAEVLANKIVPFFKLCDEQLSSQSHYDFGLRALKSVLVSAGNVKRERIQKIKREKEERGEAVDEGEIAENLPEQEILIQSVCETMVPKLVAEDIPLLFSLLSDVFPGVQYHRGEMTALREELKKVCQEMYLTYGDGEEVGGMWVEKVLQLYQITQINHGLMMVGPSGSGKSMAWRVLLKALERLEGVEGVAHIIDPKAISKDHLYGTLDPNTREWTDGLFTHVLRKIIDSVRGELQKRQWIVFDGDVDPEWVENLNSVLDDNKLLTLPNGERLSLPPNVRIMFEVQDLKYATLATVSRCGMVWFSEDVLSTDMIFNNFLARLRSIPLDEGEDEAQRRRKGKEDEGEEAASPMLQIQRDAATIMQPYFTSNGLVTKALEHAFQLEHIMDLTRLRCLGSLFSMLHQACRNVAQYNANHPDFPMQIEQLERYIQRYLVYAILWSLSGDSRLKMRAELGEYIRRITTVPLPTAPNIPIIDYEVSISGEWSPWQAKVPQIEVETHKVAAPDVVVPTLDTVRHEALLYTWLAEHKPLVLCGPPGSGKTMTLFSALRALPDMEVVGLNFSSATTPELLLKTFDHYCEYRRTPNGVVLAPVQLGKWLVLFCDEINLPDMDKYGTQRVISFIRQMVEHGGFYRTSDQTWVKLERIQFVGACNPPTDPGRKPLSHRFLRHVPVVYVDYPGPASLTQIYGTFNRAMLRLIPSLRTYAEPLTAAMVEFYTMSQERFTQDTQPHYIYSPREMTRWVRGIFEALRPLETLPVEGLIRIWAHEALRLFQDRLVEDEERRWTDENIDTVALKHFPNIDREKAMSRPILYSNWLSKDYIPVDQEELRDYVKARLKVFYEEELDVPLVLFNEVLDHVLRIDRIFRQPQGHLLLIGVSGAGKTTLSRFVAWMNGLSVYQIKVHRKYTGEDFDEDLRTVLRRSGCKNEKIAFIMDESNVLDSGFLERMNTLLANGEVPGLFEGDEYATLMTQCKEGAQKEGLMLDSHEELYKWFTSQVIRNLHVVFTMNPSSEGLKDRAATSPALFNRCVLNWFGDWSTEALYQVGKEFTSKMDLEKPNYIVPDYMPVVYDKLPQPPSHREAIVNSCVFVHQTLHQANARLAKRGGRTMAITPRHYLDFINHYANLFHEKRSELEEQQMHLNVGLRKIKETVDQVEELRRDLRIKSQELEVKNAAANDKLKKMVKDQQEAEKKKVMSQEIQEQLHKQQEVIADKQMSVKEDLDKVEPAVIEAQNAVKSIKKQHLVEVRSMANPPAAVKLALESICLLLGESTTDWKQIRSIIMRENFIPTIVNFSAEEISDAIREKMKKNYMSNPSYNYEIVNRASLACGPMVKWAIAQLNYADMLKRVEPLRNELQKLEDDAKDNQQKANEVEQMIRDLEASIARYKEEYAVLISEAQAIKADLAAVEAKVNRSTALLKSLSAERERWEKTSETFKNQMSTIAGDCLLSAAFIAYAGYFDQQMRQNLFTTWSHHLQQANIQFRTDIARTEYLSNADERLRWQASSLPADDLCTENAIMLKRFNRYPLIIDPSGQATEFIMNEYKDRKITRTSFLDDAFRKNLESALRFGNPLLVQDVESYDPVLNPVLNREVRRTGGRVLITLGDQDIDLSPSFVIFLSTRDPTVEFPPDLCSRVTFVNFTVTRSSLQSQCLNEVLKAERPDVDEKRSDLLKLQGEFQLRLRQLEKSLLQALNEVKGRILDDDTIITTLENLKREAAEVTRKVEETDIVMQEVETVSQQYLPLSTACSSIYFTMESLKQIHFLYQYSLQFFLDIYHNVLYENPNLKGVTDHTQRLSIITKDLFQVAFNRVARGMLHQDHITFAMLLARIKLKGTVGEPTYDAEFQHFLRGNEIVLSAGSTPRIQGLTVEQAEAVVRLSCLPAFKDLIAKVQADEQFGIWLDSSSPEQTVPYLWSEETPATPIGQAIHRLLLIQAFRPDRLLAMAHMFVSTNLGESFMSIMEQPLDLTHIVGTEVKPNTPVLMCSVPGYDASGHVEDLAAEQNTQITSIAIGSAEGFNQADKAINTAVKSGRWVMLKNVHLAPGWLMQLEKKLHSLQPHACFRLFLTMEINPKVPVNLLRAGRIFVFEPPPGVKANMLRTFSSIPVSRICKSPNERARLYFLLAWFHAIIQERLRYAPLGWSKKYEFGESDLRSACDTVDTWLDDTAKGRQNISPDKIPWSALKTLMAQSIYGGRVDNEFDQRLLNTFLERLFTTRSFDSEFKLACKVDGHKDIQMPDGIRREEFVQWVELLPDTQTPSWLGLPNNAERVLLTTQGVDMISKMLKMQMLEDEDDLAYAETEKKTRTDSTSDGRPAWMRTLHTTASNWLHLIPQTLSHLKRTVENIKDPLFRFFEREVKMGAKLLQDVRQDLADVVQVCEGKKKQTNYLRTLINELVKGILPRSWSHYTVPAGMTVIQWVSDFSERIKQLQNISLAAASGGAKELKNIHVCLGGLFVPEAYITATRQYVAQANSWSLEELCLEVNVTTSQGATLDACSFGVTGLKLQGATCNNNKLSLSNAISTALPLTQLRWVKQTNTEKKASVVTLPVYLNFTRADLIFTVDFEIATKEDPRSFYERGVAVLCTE
# UniProt P61981, sequence (P61981 whole entry): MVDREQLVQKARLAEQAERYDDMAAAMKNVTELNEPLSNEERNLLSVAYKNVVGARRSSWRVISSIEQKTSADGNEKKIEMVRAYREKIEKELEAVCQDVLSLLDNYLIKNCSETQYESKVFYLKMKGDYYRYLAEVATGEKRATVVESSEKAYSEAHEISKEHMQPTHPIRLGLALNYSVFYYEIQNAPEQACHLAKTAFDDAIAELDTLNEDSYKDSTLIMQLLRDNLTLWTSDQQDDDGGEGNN
# UniProt P21926, sequence (P21926 whole entry): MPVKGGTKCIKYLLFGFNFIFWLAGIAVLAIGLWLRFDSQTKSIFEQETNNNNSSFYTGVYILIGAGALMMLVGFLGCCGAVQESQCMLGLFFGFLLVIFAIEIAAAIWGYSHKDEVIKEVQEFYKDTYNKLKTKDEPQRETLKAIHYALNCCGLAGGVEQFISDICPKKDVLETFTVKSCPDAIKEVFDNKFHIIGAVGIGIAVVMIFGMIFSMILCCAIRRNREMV
row,Target,lysine labeling ratio R10:1
1,ITGB1 (lysine site: K238) (UniProt P05556),1.34 (active)
2,EDIL3 (lysine site: K426) (UniProt O43854),2.91
3,MELTF (lysine site: K544) (UniProt P08582),2.25
4,CNP (lysine site: K402) (UniProt P09543),2.29
5,UniProt P61981 (lysine site: K142),3.71
6,DYNC1H1 (lysine site: K3621) (UniProt Q14204),3.03
7,BPTF (lysine site: K609) (UniProt Q12830),8.91
8,MCAM (lysine site: K551) (UniProt P43121),5.15
9,RPL28 (lysine site: K19) (UniProt P46779),0.79 (active)
10,G6PD (lysine site: K497) (UniProt P11413),3.47
11,CFL1 (lysine site: K164) (UniProt P23528),4.91
12,SLC25A5 (lysine site: K23) (UniProt P05141),3.58
13,LGALS1 (lysine site: K108) (UniProt P09382),1.62 (active)
14,UniProt P68371 (lysine site: K58),2.53
15,WASF2 (lysine site: K109) (UniProt Q9Y6W5),1.24 (active)
16,UniProt P26639 (lysine site: K213),0.782 (active)
17,MYH9 (lysine site: K1669) (UniProt P35579),5.57
18,UniProt P22413 (lysine site: K448),0.527 (active)
19,CD9 (lysine site: K131) (UniProt P21926),7.57
20,PLS3 (lysine site: K346) (UniProt P13797),0.842 (active)

row,Target,lysine labeling ratio R10:1
1,UniProt P05787 (lysine site: K464),5.11
2,UniProt P62805 (lysine site: K13),2.71
3,UniProt Q9BZM4 (lysine site: K158),2.74
4,ATP1B1 (lysine site: K277) (UniProt P05026),17.2
5,RPL5 (lysine site: K283) (UniProt P46777),1.68 (active)
6,ILF3 (lysine site: K535) (UniProt Q12906),0.982 (active)
7,ARHGAP17 (lysine site: K9) (UniProt Q68EM7),1.92 (active)
8,UniProt P55285 (lysine site: K276),1.67 (active)
9,SPTAN1 (lysine site: K2205) (UniProt Q13813),6.67
10,ATAD3B (lysine site: K46) (UniProt Q5T9A4),3.54
11,VCL (lysine site: K778) (UniProt P18206),1.11 (active)
12,ACTN4 (lysine site: K66) (UniProt O43707),4.43
13,PPIB (lysine site: K98) (UniProt P23284),1.78 (active)
14,FLNB (lysine site: K697) (UniProt O75369),2.95
15,DSG2 (lysine site: K362) (UniProt Q14126),1.02 (active)
16,UniProt Q8WXI7 (lysine site: K13228),11.9
17,DYNC1H1 (lysine site: K3480) (UniProt Q14204),1.73 (active)
18,CCT2 (lysine site: K441) (UniProt P78371),1.98 (active)
19,UniProt Q15149 (lysine site: K2706),3.69
20,PNN (lysine site: K262) (UniProt Q9H307),1.08 (active)
